Measured values published in PubChem BioAssay (NCI).
Compounds without any hit were thinned out: in the full panel of roughly 83,000, 20% have a hit.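 Cells were grown in 96-well plates and exposed to the test compound at a single concentration for 48 hours; results are reported as percent growth, with values below 10 considered active.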 Values without a mark were called inactive. Calls of active or inactive are those of the source.

Key:
Experiment in all cases: NCI-60 one-dose screen, 48 h (100 = growth as untreated, 0 = no growth, -100 = all killed)
Settings in all cases: 10 µM unless noted
[1] = tested on: SK-MEL-2 melanoma
[2] = tested on: EKVX NSCLC
[3] = tested on: SN12C renal
[4] = tested on: UO-31 renal
[5] = tested on: TK-10 renal
[6] = tested on: ACHN renal
[7] = tested on: CAKI-1 renal
[8] = tested on: CCRF-CEM leukemia
[9] = tested on: MOLT-4 leukemia
[10] = tested on: SR leukemia
[11] = tested on: RPMI-8226 leukemia
[12] = tested on: OVCAR-5 ovarian
[13] = tested on: OVCAR-4 ovarian
[14] = tested on: SK-OV-3 ovarian
[15] = tested on: IGROV1 ovarian
[16] = tested on: OVCAR-3 ovarian
[17] = tested on: HS 578T breast
[18] = tested on: NCI/ADR-RES ovarian
[19] = tested on: OVCAR-8 ovarian

SMILES	growth [1]	growth [2] [%]	growth [3]	growth [4]	growth [5]	growth [6]	growth [7]	growth [8] [%]	growth [9]	growth [10]	growth [11]	growth [12]	growth [13]	growth [14] [%]	growth [15]	growth [16]	growth [17]	growth [18]	growth [19]
CC(=O)N1N=C(c2cccc(Nc3ccncc3)c2)CC1c1ccccc1 (stereo unspecified)	100%	83.9	81.7%	80.6%	99.5%	94.6%	77.2%	84.1	81.4%	58.3%	76.2%	90.1%	89.7%	84.2	96%	91.7%	83.4%	91.9%	–
CCSc1ccc2c(c1)N(CCCN1CCN(C)CC1)c1ccccc1S2	69%	59.3	57.6%	9.67% (active)	55.6%	43.5%	50%	27.9	18.5%	-15% (active)	32.1%	–	61.2%	78.7	–	58.2%	61.4%	60.8%	76.3%
c1ccc(-c2nn(-c3ccccc3)[n+](-c3cccc4ccccc34)n2)cc1	-11.3% (active)	11.8	32.7%	69.1%	40.4%	72.2%	90.3%	18.7	18.9%	4.45% (active)	0.0671% (active)	–	41.4%	66.3	10.6%	8.96% (active)	8.44% (active)	90.1%	-43.5% (active)
CC(=O)c1c(-c2ccc(OC(F)(F)F)cc2)nc2ccccn12	81.5%	96	103%	81.6%	6.58% (active)	95.7%	92.4%	109	118%	116%	101%	83.1%	–	97.6	88.8%	101%	102%	95.9%	–
O=C1c2ccccc2-c2c1c1c(NCCCO)nc3ccccc3c1n2Cc1ccccc1	48.5%	17.8	18.6%	-40.9% (active)	-20.2% (active)	50.1%	33.9%	36	16.9%	5.22% (active)	46.2%	45.6%	10.7%	–	15.7%	14.4%	–	3.37% (active)	–
Cc1cn(-c2cc(C(=O)Nc3cccc(C#Cc4cccc5[nH]nc(N)c45)c3)cc(C(F)(F)F)c2)cn1	5.21% (active)	68	62.3%	30.2%	58.5%	30.3%	79.6%	47.4	36.5%	49.9%	20.1%	–	38%	–	25.5%	77.7%	39.4%	98.6%	–
Cc1n[nH]c(C)c1-c1c(C)n[nH]c1C	29.9%	18.2	9.52% (active)	-0.471% (active)	13%	-47.7% (active)	-36% (active)	12.3	0.721% (active)	-6.74% (active)	–	2.14% (active)	-17.5% (active)	46.8	5.52% (active)	-53.4% (active)	-8.48% (active)	9.39% (active)	12.4%
NC(=O)c1cccc(-n2ccc3cc(NC(=O)Nc4cc(C(F)(F)F)cc(C(F)(F)F)c4)ccc32)n1	76.6%	40.5	35.9%	47.4%	62.8%	39.9%	41.4%	53.7	26.4%	44.3%	–	72.4%	44%	73.7	29.8%	39.1%	38.6%	41.8%	37.2%
O=S(=O)(NCCCNc1nccc(-c2c(-c3cccc(O)c3)nc3occn23)n1)c1ccc(Br)cc1	54.3%	105	80.3%	90.8%	135%	84.9%	75.6%	87.9	72.9%	89.8%	86.4%	–	118%	94	79.2%	102%	91.6%	107%	86%
O=C1CCC(NC(=S)Nc2ccccc2)N1 (stereo unspecified)	103%	117	97.4%	95.3%	101%	109%	106%	97.2	106%	93.8%	101%	111%	107%	117	102%	106%	105%	96.9%	–
COc1ccc(/C=N/C2=C(C#N)C(c3ccccc3[N+](=O)[O-])c3ccc4ccccc4c3O2)cc1 (stereo unspecified)	92.8%	72.1	91.6%	64.8%	182%	90.8%	68.3%	106	89.5%	89.4%	90.3%	105%	91.5%	101	54.6%	77.4%	95.3%	95.8%	–
CCCCCN1C=C/C(=C\C(=O)N(C)c2ccc(Br)cc2)c2ccccc21	109%	84.8	97.6%	77.6%	102%	113%	86.7%	97.9	85%	90.5%	89.1%	104%	84.4%	96.8	96.3%	98.8%	98.6%	100%	–
O=C1OC(=O)C2C1CC=CC2c1ccccc1 (stereo unspecified)	97.3%	90.9	87.6%	88.9%	102%	104%	102%	84.2	90.6%	55%	93.8%	85.6%	83.4%	81.8	84.6%	104%	76.7%	91.1%	–
Nc1nnc(C(=O)c2cnc3n(c2=O)CCCCC3)s1	112%	98.8	95.1%	86.3%	102%	101%	92.3%	128	97.1%	107%	–	104%	111%	101	110%	102%	99.7%	94.7%	105%
CN1CCCC1=Nc1ccccc1	114%	103	95.5%	92.2%	107%	115%	94.6%	105	101%	91.9%	107%	118%	–	–	111%	128%	106%	104%	105%
CN1CCN(CC#CCNC(=O)[C@]23CCC(C)(C)C[C@H]2C2=CC[C@@H]4[C@@]5(C)Cc6c([nH]c7ccccc67)C(C)(C)[C@@H]5CC[C@@]4(C)[C@]2(C)CC3)CC1	98.3%	83.3	77.8%	64.2%	91.8%	95.3%	87.2%	48.8	31.2%	-2.18% (active)	53.2%	98.9%	77.8%	87.1	81.3%	72.2%	77.9%	76.9%	–
